# Measurements published in PubChem BioAssay (NCATS).
# Values joined by “and” are separate entries in the source; they are usually repeats but may differ in a detail not shown here. Equal values may be shown once. A number with no mark means an inactive call. Results filed as inconclusive are left out. Active and inactive are the calls of the source. Unless noted, calls come from the whole dose curve; as a rule, active = well fitted curve in the direction sought with a large enough effect; inconclusive = small, poorly fitted or top-dose-only effect, or another doubt; inactive = no such curve, though single readings can be large; an effect the other way counts as inactive or inconclusive.
# Biological target: ATP-dependent 6-phosphofructokinase (Trypanosoma brucei brucei) (UniProt O15648)
# Assay: qHTS Assay to Find Inhibitors of T. brucei phosphofructokinase: hit validation (AID 492961); note: % is set by controls: 0 for no effect and ±100 for the full control effect
# Conditions: T. brucei PFK, ADP-Glo luminescence; series mostly up to 51.4 µM; activity change, negative = inhibition: at the top concentration
# Outline: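 Luminescence from ADP-Glo reports ADP generated as T. brucei PFK (1.25 nM) phosphorylates 0.5 mM fructose-6-phosphate using 0.1 mM ATP. Reactions ran 45 min at room temperature, pH 8.0.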
# Sequence of ATP-dependent 6-phosphofructokinase (Trypanosoma brucei brucei) (O15648 whole entry, looked up): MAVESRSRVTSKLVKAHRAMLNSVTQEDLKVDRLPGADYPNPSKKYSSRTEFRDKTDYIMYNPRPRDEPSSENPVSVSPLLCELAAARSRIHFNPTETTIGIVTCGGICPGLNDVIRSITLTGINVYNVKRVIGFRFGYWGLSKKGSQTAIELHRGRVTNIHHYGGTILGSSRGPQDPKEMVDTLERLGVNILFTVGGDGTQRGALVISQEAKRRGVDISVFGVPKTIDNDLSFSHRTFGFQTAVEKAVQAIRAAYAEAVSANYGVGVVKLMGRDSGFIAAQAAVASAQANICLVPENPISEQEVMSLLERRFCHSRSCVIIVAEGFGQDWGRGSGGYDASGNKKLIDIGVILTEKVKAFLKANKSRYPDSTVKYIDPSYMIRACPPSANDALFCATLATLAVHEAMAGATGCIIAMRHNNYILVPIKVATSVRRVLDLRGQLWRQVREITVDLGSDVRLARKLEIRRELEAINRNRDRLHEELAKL
SMILES,"activity change, negative = inhibition",outcome
COc1ccc(Cc2nccc3cc(OC)c(OC)cc23)cc1OC,17.3% [at 24.3 µM],–
COc1ccccc1N1CCN(CCCNc2cc(=O)n(C)c(=O)n2C)CC1,0.126%,–
CCCCCN(C)CCC(O)(P(=O)(O)O)P(=O)(O)O,-1.6%,–
CC(=O)CCCCn1c(=O)c2c(ncn2C)n(C)c1=O,2.59% [at 24.3 µM],–
CCN(CC)C(=O)c1ccc(O)c(OC)c1,–,inactive
O=C(O)CCc1nc(-c2ccccc2)c(-c2ccccc2)o1,-4.79%,–
CCN(CC)CCOC(=O)c1ccc(N)cc1,-8.48% [at 24.3 µM],–
CN(C)CCC(c1ccccc1)c1ccccn1 (configuration not stated),-5.95%,–
CCN1CCC[C@H]1CNC(=O)c1cc(S(N)(=O)=O)ccc1OC,-2.57%,–
C[N+](C)(C)CCCCCC[N+](C)(C)C,-3.2%,–
Cc1cccc(C)c1OCC(C)N (configuration not stated),-4.51%,–
O=C1NCC2(CCN(CCc3ccccc3)CC2)O1,-3.25%,–
NCCS,4.15%,–
Clc1ccc(Cn2c(CN3CCCC3)nc3ccccc32)cc1,5.07% [at 24.3 µM],–

# Test system: not listed separately
# Assay: Validation screen for small molecules that induce genotoxicity in human embryonic kidney (HEK293T) cells expressing luciferase-tagged ELG1 (AID 493106); note: 0% is about no effect
# Conditions: luminescence; series mostly up to 46.1 µM; activity change, positive = ELG1 induction: at the top concentration
# Outline: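 In this validation screen, increased ELG1-luciferase signal flags compounds causing genetic stress. HEK293T reporter cells are treated 16 hr (37 °C, 5% CO2), developed with ONE-Glo for 30 min at room temperature, and imaged on a CCD-based reader.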
SMILES,"activity change, positive = ELG1 induction",Potency
O=C1NC(=O)C(c2ccccc2)(c2ccccc2)N1,-5.6%,–
COc1ccc(Cc2nccc3cc(OC)c(OC)cc23)cc1OC,4.63%,–
COc1ccccc1N1CCN(CCCNc2cc(=O)n(C)c(=O)n2C)CC1,-4.42%,–
CCCCCN(C)CCC(O)(P(=O)(O)O)P(=O)(O)O,-3.37%,–
COC(=O)[C@@H]1[C@H]2C[C@H]3c4[nH]c5ccccc5c4CCN3C[C@@H]2CC[C@@H]1O,-5.84%,–
CCN(CC)CCNC(=O)c1ccc(N)cc1,-5.72%,–
O=C(NCCN1CCOCC1)c1ccc(Cl)cc1,-0.782%,–
CC(=O)CCCCn1c(=O)c2c(ncn2C)n(C)c1=O,-0.963%,–
CC(=O)c1ccc(S(=O)(=O)NC(=O)NC2CCCCC2)cc1,-6.68%,–
CCN(CC)C(=O)c1ccc(O)c(OC)c1,-7.07%,–
O=C(O)CCc1nc(-c2ccccc2)c(-c2ccccc2)o1,-4.09%,–
CCN(CC)CCOC(=O)c1ccc(N)cc1,-7.85%,–
CN(C)CCC(c1ccccc1)c1ccccn1 (configuration not stated),-1.14%,–
CC(C)NCC(O)COc1cccc2[nH]ccc12 (configuration not stated),-7.7%,–
CCN1CCC[C@H]1CNC(=O)c1cc(S(N)(=O)=O)ccc1OC,-1.75%,–
C[N+](C)(C)CCCCCC[N+](C)(C)C,–,inactive
Cc1cccc(C)c1OCC(C)N (configuration not stated),-8.06%,–
CCCNC(=O)NS(=O)(=O)c1ccc(Cl)cc1,-2.98%,–
NCCS,-3.37%,–
NC(N)=Nc1nc(CSCC/C(N)=N/S(N)(=O)=O)cs1,-1.05%,–
Clc1ccc(Cn2c(CN3CCCC3)nc3ccccc32)cc1,-13.8%,–

# Biological target: ATPase family AAA domain-containing protein 5 (Homo sapiens) (UniProt Q96QE3)
# Assay: Validation screen for small molecules that inhibit ELG1-dependent DNA repair in human embryonic kidney (HEK293T) cells expressing luciferase-tagged ELG1 (AID 493107);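 note: cells co-treated with the DNA-damaging agent 5-fluorouridine alongside compound; % is set by controls: 0 for no effect and ±100 for the full control effect; inhibitors lower the ELG1-luciferase luminescence signal; nearly all actives have a fitted effect of over 70% in size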
# Conditions: HEK293T ELG1-luciferase level, luminescence, 5-fluorouridine co-treatment, 16 h; series mostly up to 46.1 µM; activity change, negative = decrease: at the top concentration
# Outline: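 Compounds reducing 5-fluorouridine-driven ELG1-luciferase signal in HEK293T cells were scored; exposure lasted 16 hr at 37 °C with luminescence detected via ONE-Glo.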
# Sequence of ATPase family AAA domain-containing protein 5 (Homo sapiens) (Q96QE3 whole entry, looked up, the tested form may be a part): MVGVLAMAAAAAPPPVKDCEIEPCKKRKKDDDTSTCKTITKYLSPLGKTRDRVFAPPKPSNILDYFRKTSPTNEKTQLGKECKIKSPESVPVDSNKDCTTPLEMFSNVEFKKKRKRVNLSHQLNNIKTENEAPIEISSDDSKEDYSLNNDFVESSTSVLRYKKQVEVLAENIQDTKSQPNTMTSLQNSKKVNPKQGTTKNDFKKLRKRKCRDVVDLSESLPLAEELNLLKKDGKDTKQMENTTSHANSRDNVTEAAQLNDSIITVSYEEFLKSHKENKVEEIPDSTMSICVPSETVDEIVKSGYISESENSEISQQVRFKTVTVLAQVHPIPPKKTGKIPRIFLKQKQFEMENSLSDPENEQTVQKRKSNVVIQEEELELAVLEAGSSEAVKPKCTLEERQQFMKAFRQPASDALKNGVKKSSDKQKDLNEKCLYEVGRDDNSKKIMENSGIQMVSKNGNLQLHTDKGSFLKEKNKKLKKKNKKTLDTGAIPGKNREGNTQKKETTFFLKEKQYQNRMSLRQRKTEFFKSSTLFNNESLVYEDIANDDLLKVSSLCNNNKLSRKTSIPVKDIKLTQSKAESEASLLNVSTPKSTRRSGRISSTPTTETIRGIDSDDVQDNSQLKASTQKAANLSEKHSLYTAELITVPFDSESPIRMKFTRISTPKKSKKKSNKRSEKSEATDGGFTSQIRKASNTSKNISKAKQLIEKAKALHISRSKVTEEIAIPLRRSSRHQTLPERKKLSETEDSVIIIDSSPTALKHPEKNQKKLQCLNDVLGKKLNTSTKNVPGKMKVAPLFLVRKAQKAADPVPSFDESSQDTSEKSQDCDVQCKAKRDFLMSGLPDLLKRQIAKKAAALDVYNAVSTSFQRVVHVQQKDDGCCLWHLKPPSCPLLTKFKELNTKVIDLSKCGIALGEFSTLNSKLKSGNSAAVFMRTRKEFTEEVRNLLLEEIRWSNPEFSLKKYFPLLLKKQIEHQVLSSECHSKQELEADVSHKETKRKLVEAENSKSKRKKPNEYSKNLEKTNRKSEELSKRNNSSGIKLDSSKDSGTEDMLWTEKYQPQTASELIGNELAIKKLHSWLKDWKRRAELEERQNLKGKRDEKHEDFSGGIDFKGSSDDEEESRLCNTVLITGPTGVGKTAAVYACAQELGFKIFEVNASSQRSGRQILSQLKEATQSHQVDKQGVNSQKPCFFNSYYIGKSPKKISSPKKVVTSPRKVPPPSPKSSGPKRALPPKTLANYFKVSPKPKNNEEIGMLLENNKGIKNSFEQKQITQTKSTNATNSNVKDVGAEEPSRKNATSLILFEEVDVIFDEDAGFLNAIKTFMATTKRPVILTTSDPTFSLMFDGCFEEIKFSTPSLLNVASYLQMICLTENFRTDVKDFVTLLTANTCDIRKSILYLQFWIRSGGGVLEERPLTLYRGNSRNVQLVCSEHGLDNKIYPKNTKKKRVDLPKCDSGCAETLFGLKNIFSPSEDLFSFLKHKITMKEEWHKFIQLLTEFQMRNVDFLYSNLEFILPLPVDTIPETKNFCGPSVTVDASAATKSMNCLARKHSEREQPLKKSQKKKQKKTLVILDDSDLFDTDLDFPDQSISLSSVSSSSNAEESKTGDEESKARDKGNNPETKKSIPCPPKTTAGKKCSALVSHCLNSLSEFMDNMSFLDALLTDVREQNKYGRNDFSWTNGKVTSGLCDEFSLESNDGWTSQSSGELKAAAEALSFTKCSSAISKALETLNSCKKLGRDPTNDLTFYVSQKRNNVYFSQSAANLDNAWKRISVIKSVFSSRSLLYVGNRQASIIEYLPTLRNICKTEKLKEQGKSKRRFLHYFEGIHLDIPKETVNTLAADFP
SMILES,"activity change, negative = decrease",outcome
O=C1NC(=O)C(c2ccccc2)(c2ccccc2)N1,0.365%,–
COc1ccc(Cc2nccc3cc(OC)c(OC)cc23)cc1OC,-12.9%,–
COc1ccccc1N1CCN(CCCNc2cc(=O)n(C)c(=O)n2C)CC1,2.68%,–
CCCCCN(C)CCC(O)(P(=O)(O)O)P(=O)(O)O,25.2%,–
COC(=O)[C@@H]1[C@H]2C[C@H]3c4[nH]c5ccccc5c4CCN3C[C@@H]2CC[C@@H]1O,-14.1%,–
CCN(CC)CCNC(=O)c1ccc(N)cc1,3.71%,–
O=C(NCCN1CCOCC1)c1ccc(Cl)cc1,21%,–
CC(=O)c1ccc(S(=O)(=O)NC(=O)NC2CCCCC2)cc1,1.4%,–
CCN(CC)C(=O)c1ccc(O)c(OC)c1,-1.09%,–
O=C(O)CCc1nc(-c2ccccc2)c(-c2ccccc2)o1,3.06%,–
CCN(CC)CCOC(=O)c1ccc(N)cc1,15.7%,–
CN(C)CCC(c1ccccc1)c1ccccn1 (configuration not stated),-5.62%,–
CC(C)NCC(O)COc1cccc2[nH]ccc12 (configuration not stated),5.89%,–
CCN1CCC[C@H]1CNC(=O)c1cc(S(N)(=O)=O)ccc1OC,-0.627%,–
C[N+](C)(C)CCCCCC[N+](C)(C)C,–,inactive
Cc1cccc(C)c1OCC(C)N (configuration not stated),0.777%,–
CCCNC(=O)NS(=O)(=O)c1ccc(Cl)cc1,5.74%,–
O=C1NCC2(CCN(CCc3ccccc3)CC2)O1,-0.585%,–
NCCS,-2.36%,–
NC(N)=Nc1nc(CSCC/C(N)=N/S(N)(=O)=O)cs1,-12.4%,–
Clc1ccc(Cn2c(CN3CCCC3)nc3ccccc32)cc1,6.95%,–

# Biological target: Thyrotropin-releasing hormone receptor (Homo sapiens) (UniProt P34981)
# Assay: qHTS for Small Molecule Agonists and Allosteric Enhancers of Human TRH Receptor: Validation Screen for Agonists (AID 493127;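 active = calcium activation more than 3 SD above the typical response in the agonist read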;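 note: intracellular calcium rise by fluo-8 fluorescence before TRH EC20 addition; 0% is about no effect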)
# Conditions: TRH receptor agonist cell assay; at 2 µM; stronger effect = higher value
# Outline: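 Kinetic fluorescence assay of agonist-induced calcium release: overnight-plated TRHR cells, room-temperature fluo-8 loading, baseline then compound addition with per-second reads.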
# Sequence of Thyrotropin-releasing hormone receptor (Homo sapiens) (P34981 whole entry, looked up): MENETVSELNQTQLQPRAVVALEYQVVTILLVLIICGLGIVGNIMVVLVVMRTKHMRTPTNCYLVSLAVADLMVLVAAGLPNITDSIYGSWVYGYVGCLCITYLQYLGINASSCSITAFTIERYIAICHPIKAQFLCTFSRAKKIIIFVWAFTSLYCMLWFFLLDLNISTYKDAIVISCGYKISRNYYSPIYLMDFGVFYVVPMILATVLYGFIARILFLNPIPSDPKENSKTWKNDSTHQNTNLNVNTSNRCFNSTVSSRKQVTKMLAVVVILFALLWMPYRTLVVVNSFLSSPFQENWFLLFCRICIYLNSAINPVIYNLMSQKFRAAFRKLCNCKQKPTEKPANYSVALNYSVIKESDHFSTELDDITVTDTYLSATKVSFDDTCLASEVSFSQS
row,SMILES,activation
1,O=C1NC(=O)C(c2ccccc2)(c2ccccc2)N1,0.438%
2,COc1ccccc1N1CCN(CCCNc2cc(=O)n(C)c(=O)n2C)CC1,-2.81%
3,COC(=O)[C@@H]1[C@H]2C[C@H]3c4[nH]c5ccccc5c4CCN3C[C@@H]2CC[C@@H]1O,0.625%
4,CC(=O)CCCCn1c(=O)c2c(ncn2C)n(C)c1=O,-2.31%
5,CC(=O)c1ccc(S(=O)(=O)NC(=O)NC2CCCCC2)cc1,0.188%
6,CCN(CC)C(=O)c1ccc(O)c(OC)c1,0.938%
7,O=C(O)CCc1nc(-c2ccccc2)c(-c2ccccc2)o1,-0.125%
8,CCN(CC)CCOC(=O)c1ccc(N)cc1,-0.312%
9,CN(C)CCC(c1ccccc1)c1ccccn1 (configuration not stated),1.44%
10,CC(C)NCC(O)COc1cccc2[nH]ccc12 (configuration not stated),-0.25%
11,CCN1CCC[C@H]1CNC(=O)c1cc(S(N)(=O)=O)ccc1OC,1%
12,C[N+](C)(C)CCCCCC[N+](C)(C)C,0.625% and 0.562%
13,Cc1cccc(C)c1OCC(C)N (configuration not stated),0.438%
14,O=C1NCC2(CCN(CCc3ccccc3)CC2)O1,0.562%
15,NCCS,1.25%
16,Clc1ccc(Cn2c(CN3CCCC3)nc3ccccc32)cc1,-8.12%
